Test: binders of probe aFGF2 on microarray, primary screen, stem cell growth factor project, biochemical, small-molecule microarray, fluorescence 635/667 (AID 1067);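 note: measures binding of biotinylated aFGF2 protein to printed compounds on slides; z-score merges feature fluorescence and signal-to-noise across triplicate slides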
Settings: higher = more signal

| SMILES | composite z-score |
| --- | --- |
| COCCOC(=O)N1C(=O)[C@@]2(c3cc(C#Cc4ccc(OC)cc4)ccc31)[C@H](C(=O)N1CCN(c3ncccn3)CC1)[C@H]1C(=O)O[C@H](c3ccccc3)[C@H](c3ccccc3)N1[C@@H]2c1ccc(O)cc1 | -0.144 |
| COC(=O)C(CC#Cc1ccc2c(c1)[C@]1(C(=O)N2)[C@H](C(=O)NC[C@H](O)c2ccccc2)[C@H]2C(=O)O[C@H](c3ccccc3)[C@H](c3ccccc3)N2[C@@H]1c1ccc(OCCO)cc1)C(=O)OC | 0.225 |
| O=C1C2C=CC(C(O)c3ccc(-c4ccccc4)s3)N(n3cnnc3)C2C(=O)N1Cc1ccccc1 (configuration not stated) | -0.083 |
| O=c1cccc(C=Cc2ccccc2)o1 | -0.144 |
| C=C(C(=O)CC[C@H](OC(C)=O)c1ccc(OCCO)cc1)C(C)C | -0.134 |
| CCCC[C@H]1OB(O)C[C@H]2C1=C(C)C[C@H]1C(=O)N(Cc3ccccc3)C(=O)[C@H]12 | 0.0171 |
| CCCCC(CC)C(O)C1C=CC2C(=O)N(c3ccccc3)C(=O)C2N1Nc1ccccc1 (configuration not stated) | 0.0472 |
| O=C(OCCF)C1=CCC(c2cccc(Cl)c2)O1 (configuration not stated) | -0.0907 |
| COCC1=C2[C@@H](CCc3ccccc3)OB(O)C[C@@H]2[C@@H]2C(=O)N(Cc3ccccc3)C(=O)[C@@H]2C1 | -0.0419 |
| CC(C)C[C@@H]1NC(=O)[C@H]2C[C@@H](C(=O)NCCCCCNC(=O)CS)[C@@H](c3cccc(OCCO)c3)N2C1=O | -0.0474 |
| COc1ccc(CCN2C(=O)[C@@]3(Cc4ccccc42)c2ccccc2C(=O)N(Cc2ccccc2Cl)[C@H]3c2ccc(CO)cc2)cc1 | -0.0744 |
| CCCCCN1CC=CC23O[C@@H]4C=CCOC(=O)[C@@H]4[C@H]2C(=O)N(CCCO)[C@@H]3C1=O (some centres not stated) | -0.195 |

Reference: PubChem BioAssay
